In PubChem BioAssay (NCATS) one finds Potency data, which are given here for 24 compounds.

Assay [1] concerns the target Calcium and integrin-binding protein 1 (Homo sapiens) (UniProt Q99828). Put plainly: Primary qHTS for Identification of Calcium Integrin Binding Protein 1 (CIB1) Competitor (AID 1508620; active = well fitted curve in the direction sought with a large enough effect; an effect the other way counts as inactive or inconclusive;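 also: GST tagged CIB1 binding a fluorescein labelled alphaIIb integrin peptide tracer; top concentration of the series differs between compounds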). An outline of the steps: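 CIB1-GST (1 uM final) and compound incubated 15 min at room temperature before adding FITC-alphaIIb peptide tracer (100 nM final). Competition for binding read by fluorescence polarization (ex 480, em 540) after another 15 min at room temperature.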

Assay [2] can be described thus: Primary qHTS for small molecule stabilizers of the endoplasmic reticulum resident proteome: Secreted ER Calcium Modulated Protein (SERCaMP) assay (AID 1508630; active = well fitted curve in the direction sought with a large enough effect; an effect the other way counts as inactive or inconclusive). The gist of the method:
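GLuc-SERCaMP-expressing SH-SY5Y cells, pretreated 16 h with compound, are challenged with thapsigargin to empty ER calcium stores; after 4 h, coelenterazine is added directly to the medium and luminescence is imaged.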
Background: qHTS replaces the single test concentration by a dilution series.

Assay [3] in a line: A High-Content qHTS Against Drug Library for the Identification of Small Molecules that Inhibit DYT1 Early Onset Primary Dystonia-Associated Cell Pathology (AID 1645839; calls by dose curve; also: potency is read from the fitted curve at half-maximal effect). An outline of the steps: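 In this high-content image screen, delE TorsinA mislocalization in inducible Flp-In 293 cells is scored as %pathology, with cell count serving as the counterscreen. Compound exposure lasts 48 h under tetracycline induction in reduced-serum medium.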

In assay [4] the target is Cytochrome P450 2D6 (Homo sapiens) (UniProt P10635). Put plainly: Cytochrome P450 family 2 subfamily D member 6 (CYP2D6) small molecule antagonists: luciferase biochemical (cell-free) qHTS assay (AID 1645840). Also: nearly all actives have a fitted effect of over 55% in size. Also: potency is read from the fitted curve at half-maximal effect. The gist of the method:
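P450-Glo luminescent screen: recombinant CYP2D6 enzyme–proluciferin substrate mix preincubated with compound 10 min at room temperature, then NADPH regeneration added for 1 h at room temperature. Detection reagent added for 20 min; luciferin light read as relative luminescence units.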

In assay [5] the target is Cytochrome P450 2C9 (Homo sapiens) (UniProt P11712). Put plainly: Cytochrome P450 family 2 subfamily C member 9 (CYP2C9) small molecule antagonists: luciferase biochemical (cell-free) qHTS assay (AID 1645842). Also: nearly all actives have a fitted effect of over 55% in size. Also: potency is read from the fitted curve at half-maximal effect. The gist of the method:
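Luminescence, after 20 min with luciferin detection reagent, reflected CYP2C9 turnover during a 1 h NADPH-driven reaction at 37C. Enzyme-substrate mix contained 0.4% bovine serum albumin and was preincubated with compound 10 min at room temperature.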

For assay [6], the target named is Cytochrome P450 3A4 (Homo sapiens) (UniProt P08684). Put plainly: Cytochrome P450 family 3 subfamily A member 4 (CYP3A4) small molecule antagonists: luciferase qHTS assay (AID 1645841). Also: nearly all actives have a fitted effect of over 45% in size. The gist of the method: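 Luminescent CYP3A4 activity readout: compounds plus enzyme-substrate mix 10 min at room temperature, reaction started with NADPH regenerating system for 1 h, stopped with detection reagent, read after 20 min. Ketoconazole served as control.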
Cytochrome P450 3A4 (Homo sapiens), sequence (P08684 whole entry, looked up): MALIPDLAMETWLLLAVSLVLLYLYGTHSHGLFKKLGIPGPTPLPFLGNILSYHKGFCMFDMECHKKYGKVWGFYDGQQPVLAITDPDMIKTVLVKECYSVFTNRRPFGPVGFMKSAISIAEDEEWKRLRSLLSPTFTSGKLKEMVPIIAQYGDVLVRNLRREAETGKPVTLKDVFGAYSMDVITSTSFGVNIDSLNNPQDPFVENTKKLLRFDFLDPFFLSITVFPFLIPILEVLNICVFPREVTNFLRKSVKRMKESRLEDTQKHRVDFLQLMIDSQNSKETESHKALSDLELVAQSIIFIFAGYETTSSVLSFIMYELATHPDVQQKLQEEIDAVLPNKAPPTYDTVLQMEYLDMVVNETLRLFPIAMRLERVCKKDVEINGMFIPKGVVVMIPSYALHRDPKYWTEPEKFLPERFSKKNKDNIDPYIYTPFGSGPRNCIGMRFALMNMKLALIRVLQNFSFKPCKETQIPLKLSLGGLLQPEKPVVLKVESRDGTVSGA

Results filed as inconclusive are left out. Active and inactive are the calls of the source. Unless noted, calls follow the shape of the dose curve; as a rule, active = well fitted curve in the direction sought with a large enough effect in the repeat runs; inconclusive = weak or mixed curves; inactive = no such curve, though single readings can be large; an effect the other way counts as inactive or inconclusive. Where a SMILES comes first, the peptide text is derived from it.

Calcium and integrin-binding protein 1 (Homo sapiens), sequence (Q99828 whole entry, looked up): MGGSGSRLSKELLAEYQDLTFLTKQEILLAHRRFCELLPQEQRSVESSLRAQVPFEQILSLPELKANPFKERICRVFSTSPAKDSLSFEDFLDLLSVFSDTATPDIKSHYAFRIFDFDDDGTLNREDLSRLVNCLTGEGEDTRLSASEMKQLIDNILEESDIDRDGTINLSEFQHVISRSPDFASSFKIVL
Cytochrome P450 2D6 (Homo sapiens), sequence (P10635 whole entry, looked up): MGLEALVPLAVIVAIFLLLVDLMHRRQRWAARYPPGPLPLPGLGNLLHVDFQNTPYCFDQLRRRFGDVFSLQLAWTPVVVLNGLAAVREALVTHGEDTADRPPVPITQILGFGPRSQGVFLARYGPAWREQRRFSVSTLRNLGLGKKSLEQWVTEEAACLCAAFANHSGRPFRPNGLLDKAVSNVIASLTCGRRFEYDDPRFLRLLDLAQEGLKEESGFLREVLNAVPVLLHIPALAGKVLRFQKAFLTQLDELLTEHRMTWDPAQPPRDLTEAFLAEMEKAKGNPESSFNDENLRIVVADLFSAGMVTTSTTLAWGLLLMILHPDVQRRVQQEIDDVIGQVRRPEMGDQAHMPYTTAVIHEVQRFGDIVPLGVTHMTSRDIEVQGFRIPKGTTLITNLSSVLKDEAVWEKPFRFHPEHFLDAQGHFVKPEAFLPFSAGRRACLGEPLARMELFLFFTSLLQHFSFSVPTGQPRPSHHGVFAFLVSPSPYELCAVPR
Cytochrome P450 2C9 (Homo sapiens), sequence (P11712 whole entry, looked up): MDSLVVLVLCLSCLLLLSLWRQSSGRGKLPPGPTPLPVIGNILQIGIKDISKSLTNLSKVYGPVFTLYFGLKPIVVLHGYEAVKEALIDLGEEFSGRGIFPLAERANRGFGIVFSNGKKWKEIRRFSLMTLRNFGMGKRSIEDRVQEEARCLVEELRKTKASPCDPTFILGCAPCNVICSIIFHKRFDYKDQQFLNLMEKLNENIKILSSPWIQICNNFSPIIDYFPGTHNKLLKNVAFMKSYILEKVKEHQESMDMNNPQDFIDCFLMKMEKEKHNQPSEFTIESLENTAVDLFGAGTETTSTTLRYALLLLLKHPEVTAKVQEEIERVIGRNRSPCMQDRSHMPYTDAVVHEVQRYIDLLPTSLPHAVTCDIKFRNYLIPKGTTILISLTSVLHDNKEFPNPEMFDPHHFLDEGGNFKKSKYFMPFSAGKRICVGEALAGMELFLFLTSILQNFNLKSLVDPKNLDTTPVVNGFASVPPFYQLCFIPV

`COc1cc(C(=O)NC2CCCNC2)cc(OC)c1OC` (stereo unspecified): the Potency entry in assay [1], in assay [2], in assay [3], in assay [4] and in assay [5] was “inactive” each time.
As to `CC(Oc1c(Cl)cccc1Cl)C1=NCCN1` (stereo unspecified), the Potency result in assay [1], in assay [2] and in assay [3] was “inactive” in each case. In assay [4], the Potency was 8.71 µM (active).
In the case of `CCC(C(=O)NC(=O)NC(C)=O)c1ccccc1` (stereo unspecified), the Potency result in assay [1], in assay [2], in assay [3], in assay [4] and in assay [5] was “inactive” each time.
Turning to `COCCOCC(OC)OC`, the Potency entry in assay [1], in assay [2], in assay [3], in assay [4], in assay [6] and in assay [5] was “inactive” in each case.
Take `OC1(c2ccc(Cl)cc2)CCNCC1`: the Potency entry in assay [1], in assay [2] and in assay [3] was “inactive” in each case. Moreover, in assay [4], the Potency is 15.5 µM (active).
Turning to `Nc1ccc2c(c1)CN1C(=O)c3ccccc3C1=N2`, the Potency entry in assay [1], in assay [2] and in assay [3] was “inactive” in each case. The Potency was 1.69 µM (active) in assay [4] and 4.25 µM (active) in assay [5].
With `CCCCCCCCCCCCCCCC[N+](C)(C)Cc1ccccc1`, the Potency result in assay [1] and in assay [2] was “inactive” each time. For the same compound, the figures for the Potency in assay [3] and in assay [4] were 22.4 µM (active) and 0.195 µM (active), respectively.
As to `CN(C(=O)C(Cl)Cl)c1ccc(OC(=O)c2ccco2)cc1`, the Potency result in assay [1], in assay [2], in assay [3] and in assay [4] was “inactive” each time.
In the case of `O=C(O)[C@@H](O)[C@H](O)[C@H](O)[C@@H](O)C(=O)O`, the Potency entry in assay [1], in assay [2], in assay [3], in assay [4], in assay [6] and in assay [5] was “inactive” in each case.
In the case of `CCCCCC1Nc2cc(C(F)(F)F)c(S(N)(=O)=O)cc2S(=O)(=O)N1` (stereo unspecified), the Potency result in assay [1], in assay [2], in assay [3] and in assay [6] was “inactive” each time. The Potency in assay [4] is 3.89 µM (active); in assay [5] it was 1.95 µM (active).
As for `O=C(CCOCCOCCOCCOCCC(=O)Nc1c(I)cc(I)c(C(=O)O)c1I)Nc1c(I)cc(I)c(C(=O)O)c1I`, the Potency entry in assay [1], in assay [2], in assay [3], in assay [4], in assay [6] and in assay [5] was “inactive” throughout.
`CC(=O)OCC(=O)[C@@]1(O)[C@H](OC(C)=O)C[C@H]2[C@@H]3CCC4=CC(=O)C=C[C@]4(C)[C@@]3(F)[C@@H](O)C[C@@]21C`: the Potency entry in assay [1], in assay [2], in assay [3], in assay [4] and in assay [5] was “inactive” each time.
On to `CN1CCN(N)CC1`, for which the Potency entry in assay [1], in assay [2], in assay [3], in assay [4] and in assay [5] was “inactive” throughout.
For the compound `O=C(O)C1CCC1`, the Potency entry in assay [1], in assay [2], in assay [3], in assay [4], in assay [6] and in assay [5] was “inactive” each time.
Consider `CC(=O)O[C@H]1CC[C@@]2(C)C(=CC[C@@H]3[C@@H]2CC[C@]2(C)C(C(C)=O)=CC[C@@H]32)C1`, for which the Potency result in assay [1], in assay [2], in assay [3], in assay [4] and in assay [5] was “inactive” each time.
Turning to `O=[N+]([O-])c1nccn1CO[C@@H](CO)[C@H](O)CO`, the Potency result in assay [1], in assay [2], in assay [3], in assay [4] and in assay [5] was “inactive” in each case.
For `CCCCC(O)/C=C(C)/C=C/C=C/C(=O)N1CCCC1=O` (stereo unspecified), the Potency entry in assay [1], in assay [2], in assay [3], in assay [4] and in assay [5] was “inactive” in each case.
On to `CC(=O)N[C@@H](CO)C(=O)N[C@@H](CC(=O)O)C(=O)N[C@@H](CCCCN)C(=O)N1CCC[C@H]1C(=O)O` (Ac-SDKP-OH), for which the Potency entry in assay [1], in assay [2], in assay [3], in assay [4] and in assay [5] was “inactive” throughout.
Regarding `CC(C(=O)O)c1ccc(/C=C2\CCCCC2=O)cc1` (stereo unspecified), the Potency entry in assay [1], in assay [2], in assay [3], in assay [4] and in assay [5] was “inactive” in each case.
As for `CCCc1c2oc(C(=O)O)cc(=O)c2cc2c(=O)cc(C(=O)O)n(CC)c12`, the Potency result in assay [1], in assay [2], in assay [3], in assay [4] and in assay [5] was “inactive” throughout.
As to `Cc1ccc(Cl)c(OCC(O)CNC(C)(C)C)c1` (stereo unspecified), the Potency result in assay [1], in assay [2], in assay [3] and in assay [5] was “inactive” in each case. Further, the Potency in assay [4] was 1.74 µM (active).
Consider `COc1cc(C(=O)OC(COCCC(C)C)CN2CCOCC2)cc(OC)c1OC` (stereo unspecified), for which the Potency entry in assay [1], in assay [2], in assay [3] and in assay [4] was “inactive” throughout. For the same compound, the Potency in assay [5] was 2.19 µM (active).
On to `O=C(O)CNC(=O)CNC(=O)CNC(=O)CSC(=O)c1ccccc1`, for which the Potency entry in assay [1], in assay [2], in assay [3], in assay [4] and in assay [5] was “inactive” in each case.
On to `CCCCCCCCCCCCCCCCCCN(C)C`, for which the Potency result in assay [1], in assay [2], in assay [3], in assay [4] and in assay [5] was “inactive” each time.
